# Measurements: paper PMC7862700, “An all-to-all approach to the identification of sequence-specific readers for epigenetic DNA modifications on cytosine”
# Legend:
# Test in all cases: DAPPL (digital affinity profiling via proximity ligation, sequencing); 10 mM Tris-HCl pH 7.5, 50 mM NaCl, 1 mM DTT, 4% glycerol, room temperature, 30 min; GST-TFs on glutathione beads, 16-mer random dsDNA library, 0.1% formaldehyde crosslink after washing; high values mean tight binding
# Conditions in all cases: protein: recombinant; tags: N-terminal GST; dsDNA, one strand shown
# FLI1 = target: T1, FLI1 (Homo sapiens, UniProt Q01543 1-452)
# T1 sequence: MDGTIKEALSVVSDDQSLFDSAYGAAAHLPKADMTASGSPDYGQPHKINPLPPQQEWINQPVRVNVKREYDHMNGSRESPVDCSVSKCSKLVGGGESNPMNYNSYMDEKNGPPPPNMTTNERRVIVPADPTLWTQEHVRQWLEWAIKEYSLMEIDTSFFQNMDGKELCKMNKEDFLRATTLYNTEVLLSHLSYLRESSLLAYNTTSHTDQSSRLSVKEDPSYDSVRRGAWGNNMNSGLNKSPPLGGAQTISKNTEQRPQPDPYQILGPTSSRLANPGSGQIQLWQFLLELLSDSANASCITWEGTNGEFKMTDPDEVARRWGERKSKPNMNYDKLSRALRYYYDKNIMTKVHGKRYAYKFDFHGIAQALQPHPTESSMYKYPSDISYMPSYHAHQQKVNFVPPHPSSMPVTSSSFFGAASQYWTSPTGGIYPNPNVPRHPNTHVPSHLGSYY
# In short: (§1)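 After expression in yeast as GST fusions, human transcription factors were bound to glutathione beads, DNA-barcoded and mixed with a tag-only sample. The pools were incubated with 200 nmole of a 16-mer random double-stranded DNA library in Tris/NaCl/DTT/glycerol buffer (30 min, room temperature), washed and crosslinked with 0.1% formaldehyde. Proximity ligation with BsaI/T4 ligase ran for 1 h at 37 °C, before PCR amplification and sequencing on an Illumina NextSeq500. Binding signal is a hexamer's read frequency for a factor divided by its frequency for the tag-only sample.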
# ELK1 = target: T2, ELK1 (Homo sapiens, UniProt P19419 1-428)
# T2 sequence: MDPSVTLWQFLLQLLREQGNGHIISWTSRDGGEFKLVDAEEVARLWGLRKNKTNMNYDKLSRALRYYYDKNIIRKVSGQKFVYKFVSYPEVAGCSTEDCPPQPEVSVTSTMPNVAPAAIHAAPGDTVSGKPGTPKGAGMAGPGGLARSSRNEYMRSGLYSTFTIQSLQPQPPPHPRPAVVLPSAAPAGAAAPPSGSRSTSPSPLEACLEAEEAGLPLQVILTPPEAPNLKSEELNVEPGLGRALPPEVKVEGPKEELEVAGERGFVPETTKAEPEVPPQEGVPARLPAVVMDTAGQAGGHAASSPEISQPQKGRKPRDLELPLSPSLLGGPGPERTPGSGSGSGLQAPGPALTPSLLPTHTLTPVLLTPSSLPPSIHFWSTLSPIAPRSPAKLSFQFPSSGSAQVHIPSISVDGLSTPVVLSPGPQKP
# In short: as §1
# ERG = target: T3, ERG (Homo sapiens, UniProt P11308 1-479)
# T3 sequence: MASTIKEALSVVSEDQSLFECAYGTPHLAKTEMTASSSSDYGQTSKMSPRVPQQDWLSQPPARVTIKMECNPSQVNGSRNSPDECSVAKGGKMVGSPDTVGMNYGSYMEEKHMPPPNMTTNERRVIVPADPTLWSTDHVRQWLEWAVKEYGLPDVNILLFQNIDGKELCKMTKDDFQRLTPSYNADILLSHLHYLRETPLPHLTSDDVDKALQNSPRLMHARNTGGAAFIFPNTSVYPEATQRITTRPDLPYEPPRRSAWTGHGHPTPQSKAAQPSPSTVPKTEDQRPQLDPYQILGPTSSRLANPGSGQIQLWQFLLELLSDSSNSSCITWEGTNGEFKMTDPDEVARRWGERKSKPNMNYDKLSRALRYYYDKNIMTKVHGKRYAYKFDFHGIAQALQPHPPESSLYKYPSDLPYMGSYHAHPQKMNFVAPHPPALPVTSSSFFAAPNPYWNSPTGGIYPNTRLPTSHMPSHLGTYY
# In short: as §1
# ELF1 = ELF1 (Homo sapiens, UniProt P32519 1-619)
# In short: as §1
# EHF = target: T4, EHF (Homo sapiens, UniProt Q9NZC4 1-300)
# T4 sequence: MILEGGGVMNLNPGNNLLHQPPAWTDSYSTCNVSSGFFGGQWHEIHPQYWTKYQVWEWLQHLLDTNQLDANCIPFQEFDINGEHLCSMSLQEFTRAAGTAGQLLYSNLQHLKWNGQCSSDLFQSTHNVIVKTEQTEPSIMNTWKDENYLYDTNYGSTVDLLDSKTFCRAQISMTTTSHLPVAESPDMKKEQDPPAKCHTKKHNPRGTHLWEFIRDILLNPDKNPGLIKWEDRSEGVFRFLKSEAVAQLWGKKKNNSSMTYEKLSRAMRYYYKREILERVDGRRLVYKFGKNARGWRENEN
# In short: as §1
# SPI1 = SPI1 (Homo sapiens, UniProt P17947 1-270)
# In short: as §1
# SPIB = SPIB (Homo sapiens, UniProt Q01892 1-262)
# In short: as §1
# ELK3 = target: T5, ELK3 (Homo sapiens, UniProt P41970 1-407)
# T5 sequence: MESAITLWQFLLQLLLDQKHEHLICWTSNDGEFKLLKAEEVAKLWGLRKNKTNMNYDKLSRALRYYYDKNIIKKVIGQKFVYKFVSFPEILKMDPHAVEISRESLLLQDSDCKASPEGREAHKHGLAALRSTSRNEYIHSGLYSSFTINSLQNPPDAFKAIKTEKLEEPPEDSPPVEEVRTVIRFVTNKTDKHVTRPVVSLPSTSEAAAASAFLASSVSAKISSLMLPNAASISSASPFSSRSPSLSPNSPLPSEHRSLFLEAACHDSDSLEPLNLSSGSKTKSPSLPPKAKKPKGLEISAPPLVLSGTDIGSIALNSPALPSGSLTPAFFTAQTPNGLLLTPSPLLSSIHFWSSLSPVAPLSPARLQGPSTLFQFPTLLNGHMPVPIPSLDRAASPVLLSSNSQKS
# In short: as §1
# FEV = target: T6, FEV (Homo sapiens, UniProt Q99581 1-238)
# T6 sequence: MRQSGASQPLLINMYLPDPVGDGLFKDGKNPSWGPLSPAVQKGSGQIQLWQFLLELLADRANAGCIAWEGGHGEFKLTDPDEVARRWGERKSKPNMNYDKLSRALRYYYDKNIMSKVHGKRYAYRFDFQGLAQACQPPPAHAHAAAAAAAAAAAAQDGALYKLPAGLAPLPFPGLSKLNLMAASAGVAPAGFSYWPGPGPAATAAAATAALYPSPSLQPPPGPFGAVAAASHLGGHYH
# In short: as §1
# ETV5 = ETV5 (Homo sapiens, UniProt P41161 1-510)
# In short: as §1
# SPIC = target: T7, SPIC (Homo sapiens, UniProt Q8N5J4 1-248)
# T7 sequence: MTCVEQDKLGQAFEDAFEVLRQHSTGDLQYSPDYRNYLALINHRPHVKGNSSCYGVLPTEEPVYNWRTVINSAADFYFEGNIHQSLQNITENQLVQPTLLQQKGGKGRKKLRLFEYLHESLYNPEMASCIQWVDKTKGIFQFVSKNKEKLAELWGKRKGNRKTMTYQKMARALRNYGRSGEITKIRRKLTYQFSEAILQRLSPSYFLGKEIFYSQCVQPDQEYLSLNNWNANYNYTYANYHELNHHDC
# In short: as §1
# ELF4 = ELF4 (Homo sapiens, UniProt Q99607 1-663)
# In short: as §1
# ELK4 = target: T8, ELK4 (Homo sapiens, UniProt P28324-2 1-405)
# T8 sequence: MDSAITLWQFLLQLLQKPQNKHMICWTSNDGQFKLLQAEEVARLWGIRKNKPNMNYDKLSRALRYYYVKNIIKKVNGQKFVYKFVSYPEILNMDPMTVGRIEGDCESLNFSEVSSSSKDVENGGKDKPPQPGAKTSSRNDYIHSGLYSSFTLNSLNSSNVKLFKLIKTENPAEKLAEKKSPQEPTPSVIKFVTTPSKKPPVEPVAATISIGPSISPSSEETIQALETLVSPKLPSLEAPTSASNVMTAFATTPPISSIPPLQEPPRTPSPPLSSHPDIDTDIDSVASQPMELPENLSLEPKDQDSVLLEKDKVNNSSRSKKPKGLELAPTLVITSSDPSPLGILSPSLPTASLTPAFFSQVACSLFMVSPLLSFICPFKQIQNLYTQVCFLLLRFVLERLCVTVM
# In short: as §1
# ETV2 = target: T9, ETV2 (Homo sapiens, UniProt O00321 1-342)
# T9 sequence: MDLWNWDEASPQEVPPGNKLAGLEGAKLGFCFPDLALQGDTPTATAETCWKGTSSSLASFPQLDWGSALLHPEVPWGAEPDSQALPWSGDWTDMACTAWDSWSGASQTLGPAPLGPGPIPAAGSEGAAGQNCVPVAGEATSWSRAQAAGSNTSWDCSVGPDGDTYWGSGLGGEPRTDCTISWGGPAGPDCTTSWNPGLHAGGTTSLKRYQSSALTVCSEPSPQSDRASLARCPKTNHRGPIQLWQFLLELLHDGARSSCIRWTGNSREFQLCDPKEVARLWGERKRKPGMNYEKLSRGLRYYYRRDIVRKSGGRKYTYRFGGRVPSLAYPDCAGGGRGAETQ
# In short: as §1
# ELF3 = target: T10, ELF3 (Homo sapiens, UniProt P78545 1-371)
# T10 sequence: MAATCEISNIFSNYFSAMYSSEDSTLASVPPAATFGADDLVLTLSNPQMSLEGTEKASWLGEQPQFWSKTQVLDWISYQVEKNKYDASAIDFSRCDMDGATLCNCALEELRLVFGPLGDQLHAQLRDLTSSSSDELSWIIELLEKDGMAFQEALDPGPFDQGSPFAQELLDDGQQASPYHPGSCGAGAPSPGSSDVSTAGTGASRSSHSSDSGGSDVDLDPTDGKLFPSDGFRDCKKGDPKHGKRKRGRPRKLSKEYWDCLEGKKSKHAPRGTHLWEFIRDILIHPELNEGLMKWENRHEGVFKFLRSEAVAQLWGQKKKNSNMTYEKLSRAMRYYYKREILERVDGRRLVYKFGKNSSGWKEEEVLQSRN
# In short: as §1
# ETV1 = ETV1 (Homo sapiens, UniProt P50549 1-477)
# In short: as §1
# GABPA = target: T11, GABPA (Homo sapiens, UniProt Q06546 1-454)
# T11 sequence: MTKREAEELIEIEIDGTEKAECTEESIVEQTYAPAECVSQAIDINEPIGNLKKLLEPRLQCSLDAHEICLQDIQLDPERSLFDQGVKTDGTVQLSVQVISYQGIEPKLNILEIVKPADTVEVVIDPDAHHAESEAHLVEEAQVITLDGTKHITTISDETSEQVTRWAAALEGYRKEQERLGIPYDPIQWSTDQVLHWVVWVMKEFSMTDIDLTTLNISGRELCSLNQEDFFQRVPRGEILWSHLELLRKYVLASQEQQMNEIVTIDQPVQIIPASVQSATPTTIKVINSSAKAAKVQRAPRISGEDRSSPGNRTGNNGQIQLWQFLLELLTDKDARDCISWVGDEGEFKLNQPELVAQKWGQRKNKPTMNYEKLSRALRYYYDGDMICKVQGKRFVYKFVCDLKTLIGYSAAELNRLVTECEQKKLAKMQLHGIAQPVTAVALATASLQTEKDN
# In short: as §1
# CRX = CRX (Homo sapiens, UniProt O43186 1-299)
# In short: as §1
# Sequence of ELF1 (P32519 whole entry): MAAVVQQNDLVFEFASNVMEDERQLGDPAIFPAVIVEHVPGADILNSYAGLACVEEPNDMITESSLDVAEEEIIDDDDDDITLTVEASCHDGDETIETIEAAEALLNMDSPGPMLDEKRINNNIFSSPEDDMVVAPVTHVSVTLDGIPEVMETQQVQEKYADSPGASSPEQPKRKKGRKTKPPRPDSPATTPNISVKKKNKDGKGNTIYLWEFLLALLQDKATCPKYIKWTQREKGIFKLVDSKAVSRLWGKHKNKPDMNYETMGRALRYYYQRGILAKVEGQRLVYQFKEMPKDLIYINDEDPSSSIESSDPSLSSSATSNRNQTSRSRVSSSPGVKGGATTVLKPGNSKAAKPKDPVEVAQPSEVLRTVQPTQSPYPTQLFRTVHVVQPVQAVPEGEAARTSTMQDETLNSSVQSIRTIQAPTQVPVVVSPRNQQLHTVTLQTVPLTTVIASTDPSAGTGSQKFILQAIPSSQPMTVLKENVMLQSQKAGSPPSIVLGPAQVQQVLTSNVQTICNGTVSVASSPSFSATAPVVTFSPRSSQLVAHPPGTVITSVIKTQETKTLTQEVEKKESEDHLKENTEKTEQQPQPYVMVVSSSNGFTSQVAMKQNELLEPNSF
# Sequence of ETV1 (P50549 whole entry): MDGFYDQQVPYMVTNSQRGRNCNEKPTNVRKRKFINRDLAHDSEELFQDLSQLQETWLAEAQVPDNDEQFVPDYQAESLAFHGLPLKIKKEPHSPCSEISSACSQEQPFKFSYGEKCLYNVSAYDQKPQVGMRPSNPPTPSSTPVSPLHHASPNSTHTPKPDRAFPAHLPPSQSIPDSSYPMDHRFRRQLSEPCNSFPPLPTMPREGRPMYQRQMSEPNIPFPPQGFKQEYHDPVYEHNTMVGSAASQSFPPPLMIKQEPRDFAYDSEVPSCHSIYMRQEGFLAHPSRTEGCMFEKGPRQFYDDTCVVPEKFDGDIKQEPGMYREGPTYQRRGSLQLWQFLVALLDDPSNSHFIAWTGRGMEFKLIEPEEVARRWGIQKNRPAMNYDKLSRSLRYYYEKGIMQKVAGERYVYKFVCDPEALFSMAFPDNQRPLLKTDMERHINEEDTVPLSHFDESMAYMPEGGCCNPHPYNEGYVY
# Sequence of SPIB (Q01892 whole entry): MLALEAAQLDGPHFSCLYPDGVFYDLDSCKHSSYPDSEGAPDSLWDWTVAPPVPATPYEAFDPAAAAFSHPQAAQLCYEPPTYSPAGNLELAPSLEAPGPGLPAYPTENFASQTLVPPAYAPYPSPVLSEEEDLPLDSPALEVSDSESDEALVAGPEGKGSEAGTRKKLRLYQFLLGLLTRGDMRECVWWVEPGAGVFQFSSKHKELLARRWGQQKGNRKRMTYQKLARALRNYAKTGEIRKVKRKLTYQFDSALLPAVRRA
# Sequence of ELF4 (Q99607 whole entry): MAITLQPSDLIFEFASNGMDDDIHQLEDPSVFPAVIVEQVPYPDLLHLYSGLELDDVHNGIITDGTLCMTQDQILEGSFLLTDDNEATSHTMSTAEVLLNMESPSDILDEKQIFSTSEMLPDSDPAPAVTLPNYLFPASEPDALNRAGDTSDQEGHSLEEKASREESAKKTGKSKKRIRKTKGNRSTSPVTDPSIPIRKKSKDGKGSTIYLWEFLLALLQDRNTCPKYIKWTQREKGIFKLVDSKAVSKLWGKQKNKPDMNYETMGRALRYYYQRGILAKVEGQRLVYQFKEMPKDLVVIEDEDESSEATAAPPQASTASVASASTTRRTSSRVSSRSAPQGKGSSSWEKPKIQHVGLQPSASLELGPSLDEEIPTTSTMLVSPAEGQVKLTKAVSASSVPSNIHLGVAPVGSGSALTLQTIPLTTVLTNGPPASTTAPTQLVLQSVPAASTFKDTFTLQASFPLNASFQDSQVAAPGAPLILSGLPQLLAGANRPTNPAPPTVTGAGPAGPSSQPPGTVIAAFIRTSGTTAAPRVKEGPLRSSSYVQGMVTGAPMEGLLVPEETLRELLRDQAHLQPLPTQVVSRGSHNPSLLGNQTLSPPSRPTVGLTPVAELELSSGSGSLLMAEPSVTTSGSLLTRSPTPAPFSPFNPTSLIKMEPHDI
# Sequence of ETV5 (P41161 whole entry): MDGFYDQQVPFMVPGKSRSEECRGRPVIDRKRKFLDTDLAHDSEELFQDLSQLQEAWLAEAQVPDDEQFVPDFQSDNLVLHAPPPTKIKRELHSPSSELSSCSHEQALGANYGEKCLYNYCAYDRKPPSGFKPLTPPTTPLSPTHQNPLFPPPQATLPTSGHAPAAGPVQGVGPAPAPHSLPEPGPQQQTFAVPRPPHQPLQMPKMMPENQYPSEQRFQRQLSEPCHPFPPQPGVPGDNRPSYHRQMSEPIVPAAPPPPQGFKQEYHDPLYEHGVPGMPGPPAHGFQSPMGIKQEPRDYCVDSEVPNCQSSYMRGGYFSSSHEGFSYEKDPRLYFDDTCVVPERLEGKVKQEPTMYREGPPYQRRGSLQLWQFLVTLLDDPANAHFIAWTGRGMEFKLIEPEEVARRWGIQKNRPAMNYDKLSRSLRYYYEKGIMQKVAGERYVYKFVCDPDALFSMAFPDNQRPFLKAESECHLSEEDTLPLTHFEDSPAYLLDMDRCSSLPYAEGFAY
# Sequence of CRX (O43186 whole entry): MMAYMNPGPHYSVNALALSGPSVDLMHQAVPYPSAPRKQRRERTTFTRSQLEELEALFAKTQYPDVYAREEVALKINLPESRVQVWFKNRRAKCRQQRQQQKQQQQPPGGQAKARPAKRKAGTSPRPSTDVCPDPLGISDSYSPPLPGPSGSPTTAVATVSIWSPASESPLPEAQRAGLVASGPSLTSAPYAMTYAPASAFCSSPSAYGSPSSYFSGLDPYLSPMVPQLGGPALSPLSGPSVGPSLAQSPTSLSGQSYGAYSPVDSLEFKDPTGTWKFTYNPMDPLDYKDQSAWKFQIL
sequence,measurement,setting,value
CCGGTC,binding signal,FLI1,"1.17 fold enrichment (6-mer frequency, TF over GST control)"
same,binding signal,ELK1,"1.18 fold enrichment (6-mer frequency, TF over GST control)"
same,binding signal,ERG,"1.3 fold enrichment (6-mer frequency, TF over GST control)"
same,binding signal,ELF1,"1.14 fold enrichment (6-mer frequency, TF over GST control)"
same,binding signal,EHF,"1.1 fold enrichment (6-mer frequency, TF over GST control)"
same,binding signal,SPI1,"1.01 fold enrichment (6-mer frequency, TF over GST control)"
same,binding signal,SPIB,"1.08 fold enrichment (6-mer frequency, TF over GST control)"
same,binding signal,ELK3,"1.18 fold enrichment (6-mer frequency, TF over GST control)"
same,binding signal,FEV,"1.62 fold enrichment (6-mer frequency, TF over GST control)"
same,binding signal,ETV5,"1.22 fold enrichment (6-mer frequency, TF over GST control)"
same,binding signal,SPIC,"1.01 fold enrichment (6-mer frequency, TF over GST control)"
same,binding signal,ELF4,"1.08 fold enrichment (6-mer frequency, TF over GST control)"
same,binding signal,ELK4,"1.18 fold enrichment (6-mer frequency, TF over GST control)"
same,binding signal,ETV2,"1.08 fold enrichment (6-mer frequency, TF over GST control)"
same,binding signal,ELF3,"1.14 fold enrichment (6-mer frequency, TF over GST control)"
same,binding signal,ETV1,"1.17 fold enrichment (6-mer frequency, TF over GST control)"
TCAACG,binding signal,FLI1,"1.12 fold enrichment (6-mer frequency, TF over GST control)"
same,binding signal,ELK1,"1.05 fold enrichment (6-mer frequency, TF over GST control)"
same,binding signal,GABPA,"1.09 fold enrichment (6-mer frequency, TF over GST control)"
same,binding signal,ERG,"1.08 fold enrichment (6-mer frequency, TF over GST control)"
same,binding signal,ELF1,"1.14 fold enrichment (6-mer frequency, TF over GST control)"
same,binding signal,EHF,"1.06 fold enrichment (6-mer frequency, TF over GST control)"
same,binding signal,SPI1,"1 fold enrichment (6-mer frequency, TF over GST control)"
same,binding signal,SPIB,"1.12 fold enrichment (6-mer frequency, TF over GST control)"
same,binding signal,ELK3,"1.22 fold enrichment (6-mer frequency, TF over GST control)"
same,binding signal,FEV,"1.06 fold enrichment (6-mer frequency, TF over GST control)"
same,binding signal,ETV5,"1.12 fold enrichment (6-mer frequency, TF over GST control)"
same,binding signal,SPIC,"1.1 fold enrichment (6-mer frequency, TF over GST control)"
same,binding signal,ELF4,"1.11 fold enrichment (6-mer frequency, TF over GST control)"
same,binding signal,ELK4,"1.09 fold enrichment (6-mer frequency, TF over GST control)"
same,binding signal,ETV2,"1.18 fold enrichment (6-mer frequency, TF over GST control)"
same,binding signal,CRX,"1.1 fold enrichment (6-mer frequency, TF over GST control)"
same,binding signal,ETV1,"1.15 fold enrichment (6-mer frequency, TF over GST control)"
